# PubChem BioAssay
# Calls of active or inactive are those of the source.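 How the source made its calls, unless noted: active means inhibition at or above 50% at 10 µM; inactive means inhibition below 50%.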
# Assays:
# [1] = inhibitors of TNFa-induced NFkB p65 translocation, primary screen, imaging, HUVEC, MLSMR starter and 10KST1 sets (AID 438;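 active means inhibition above 20% together with a positive visual image hit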;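 further: compound added about 3h40 before a 20 min TNFalpha stimulation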;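 on inhibition: signal is the nuclear over cytoplasmic p65 intensity ratio per well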); settings: HUVEC TNFa-induced p65 nuclear translocation; cell count: measured here: nuclei count (cytotoxicity indicator), at 2.08 µM; inhibition: at 2 µM, stronger effect = higher value, 0% TNFa-plus-vehicle, 100% no-TNFa wells
# [2] = reduction of polyQ htt aggregates in cells – imaging, exon1htt(103Q)mCFP cells, high-content imaging, primary screen (AID 483;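 active means visual image review flags a hit and inhibition of aggregation exceeds 20%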;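 further: compound exposure lasted 3 days before fixation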;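 on nuclei count: percent of the per-plate median nuclei count of sample wells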); settings: exon1htt(103Q)mCFP cell line, aggregate imaging, at 2 µM; inhibition of aggregation: stronger effect = higher value; nuclei count: measured here: cell count, toxicity
# [3] = endothelial E-selectin expression blockers – imaging, HUVEC, immunofluorescence, MLSMR starter and 10KST1 sets, primary screen (AID 487;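 active means visually confirmed hit in the image check and inhibition above 20%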;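 on inhibition: signal is fraction of cell area covered by stained E-selectin grains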;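 on nuclei count: 100% = median nuclei count of all wells on the same plate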); settings: HUVEC TNFalpha-induced E-selectin immunofluorescence imaging, at 2 µM; inhibition: stronger effect = higher value; nuclei count: measured here: cell number, toxicity
# [4] = target: Voltage-gated potassium channel subunit beta-2 (Rattus norvegicus) (UniProt P62483); assay: inhibitors of rat Kvbeta2 reductase activity – biochemical, NADPH fluorescence, primary screen (AID 622;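 active means fluorescence slope higher than the sample average by over 3 SD, cut at about -0.22 in these data, passing the limit was not always enough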;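 further: slope of raw intensity against log time taken from 70 to 1610 s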); settings: recombinant KvBeta, 4-cyanobenzaldehyde reduction, at 10 µM, stronger effect = higher value
# Chain of Voltage-gated potassium channel subunit beta-2 (Rattus norvegicus) (P62483 whole entry, looked up): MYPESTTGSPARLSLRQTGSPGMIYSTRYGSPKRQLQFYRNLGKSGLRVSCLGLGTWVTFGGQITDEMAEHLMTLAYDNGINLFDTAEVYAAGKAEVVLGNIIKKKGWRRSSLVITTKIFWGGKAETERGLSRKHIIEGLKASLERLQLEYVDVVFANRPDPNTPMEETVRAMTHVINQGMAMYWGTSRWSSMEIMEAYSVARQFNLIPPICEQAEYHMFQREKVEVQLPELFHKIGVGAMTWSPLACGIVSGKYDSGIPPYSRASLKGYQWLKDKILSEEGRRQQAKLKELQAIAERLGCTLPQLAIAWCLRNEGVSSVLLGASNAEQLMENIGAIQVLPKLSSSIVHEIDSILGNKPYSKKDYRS
# [5] = target: Voltage-gated potassium channel subunit beta-2 (Rattus norvegicus) (UniProt P62483); assay: enhancers of rat Kvbeta2 NADPH turnover – biochemical, NADPH fluorescence, primary screen (AID 623;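 active means NADPH fluorescence slope more negative than the mean of all samples by about 3 SD, 99.7% confidence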;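 further: fluorescence intensity change per second fitted from 20 to 320 s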); settings: Recombinant KvBeta, NADPH fluorescence decrease slope, 10 min; at 10 µM; stronger effect = lower value
# [6] = target: Alpha-2C adrenergic receptor (Homo sapiens) (UniProt P18825); assay: compounds altering alpha2C-coupled GIRK flux – cell-based, HEK293 alpha2C/GIRK1/2, thallium flux, primary screen (AID 624;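 active means fluorescence slope after compound addition differing from the mean of all screened samples at 99.7% confidence, in either direction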;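 further: slope of fluorescence ratio to pre-addition baseline per second over 15 to 24 s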); settings: thallium flux BTC fluorescence, at 10 µM, actives lie on both sides
# Chain of Alpha-2C adrenergic receptor (Homo sapiens) (P18825 whole entry, looked up): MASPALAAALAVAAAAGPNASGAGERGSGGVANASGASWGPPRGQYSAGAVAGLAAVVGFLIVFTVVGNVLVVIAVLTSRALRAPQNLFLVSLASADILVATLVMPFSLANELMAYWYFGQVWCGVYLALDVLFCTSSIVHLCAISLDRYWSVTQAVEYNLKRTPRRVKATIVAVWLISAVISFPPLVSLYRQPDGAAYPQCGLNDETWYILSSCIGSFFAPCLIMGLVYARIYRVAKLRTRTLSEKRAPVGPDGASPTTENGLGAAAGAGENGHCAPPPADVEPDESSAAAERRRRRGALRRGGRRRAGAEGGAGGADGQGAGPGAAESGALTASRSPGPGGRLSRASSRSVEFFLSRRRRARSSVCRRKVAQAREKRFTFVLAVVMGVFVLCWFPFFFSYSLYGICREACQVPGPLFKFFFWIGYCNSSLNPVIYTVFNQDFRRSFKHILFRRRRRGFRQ
# [7] = blockers of RIG-like receptor reporter activation – cell-based, Sendai virus stimulus, luciferase, 10K MLSCN set, TLR/RLR signaling modifier project, primary screen (AID 602276); settings: HEK293 RL24 IRF3 luciferase reporter, at 10 µM, stronger effect = higher value;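 further: firefly luciferase from ISG56 promoter only with Renilla not read in this screen; 0% = Sendai virus plus DMSO and 100% = medium plus DMSO without virus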
# [8] = TLR3 IRF3 reporter activation blockers – cell-based, poly I:C stimulus, luciferase, 10K MLSCN set, primary screen (AID 602277;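 active means inhibition of the reporter signal at or above 50%; inactive means inhibition below 50%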); settings: HEK293-TLR3 RL24 IRF3 luciferase reporter, at 10 µM, stronger effect = higher value
SMILES,cell count [1],inhibition [1],inhibition of aggregation [2],nuclei count [2],inhibition [3],nuclei count [3],fluorescence slope [4],NADPH fluorescence slope [5],slope [6],inhibition [7],inhibition [8]
O=C(NCc1ccccc1)c1cc(-c2ccco2)on1,445,-0.9% (inactive),-0.2% (inactive),102%,-18.9% (inactive),103%,-0.506 (inactive),-3.5e-05 (inactive),0.00556 (inactive),-27.8% (inactive),-74.9% (inactive)
COc1ccc(S(=O)(=O)N2CCCC2C(=O)Nc2ccc(C)cc2)cc1 (centres undefined),469,42.3% (active),-25% (inactive),130%,-11.9% (inactive),73.3%,-0.498 (inactive),-5.1e-05 (inactive),0.00758 (inactive),12.2% (inactive),7.96% (inactive)
C=CCc1cc(OC)ccc1OCC(O)CN1CCN(c2ccc(OC)cc2)CC1 (centres undefined),402,2.5% (inactive),1.9% (inactive),105%,-16.2% (inactive),106%,-0.629 (inactive),7.7e-07 (inactive),0.00605 (inactive),12.2% (inactive),22.6% (inactive)
Cc1ccc(-c2ccc(SCC(=O)Nc3nonc3C)nn2)cc1,413,2.2% (inactive),-2% (inactive),103%,-24.8% (inactive),108%,-0.283 (inactive),-5.6e-05 (inactive),0.00591 (inactive),9.6% (inactive),15.8% (inactive)
O=C(OCc1ccc2c(c1)OCO2)c1ccc(S(=O)(=O)N2CCCCC2)cc1,732,4.4% (inactive),-6.1% (inactive),102%,83.3% (active),87.7%,-0.415 (inactive),-5.1e-05 (inactive),0.00821 (inactive),7.08% (inactive),9.8% (inactive)
COc1cccc(C2=NOC(C(=O)N3CCN(c4ccccc4)CC3)C2)c1OC (centres undefined),471,15% (inactive),6.5% (inactive),113%,8% (inactive),99.4%,-0.536 (inactive),-8.8e-06 (inactive),0.00606 (inactive),19% (inactive),6.35% (inactive)
COC(=O)c1ccc(-n2nnnc2SCc2nn[nH]n2)cc1,543,-7.8% (inactive),-11.5% (inactive),99.6%,-29% (inactive),130%,-0.35 (inactive),1.4e-05 (inactive),0.00668 (inactive),-8.25% (inactive),-3.28% (inactive)
O=C(O)c1cccc(S(=O)(=O)N2CCOCC2)c1,378,-0.6% (inactive),12.5% (inactive),95.2%,20.2% (inactive),99.4%,-0.472 (inactive),-0.000388 (inactive),0.00562 (inactive),-16% (inactive),-15.1% (inactive)
CCN1C(=O)c2ccccc2S(=O)(=O)c2ccc(C(=O)NCc3cccnc3)cc21,804,-6.4% (inactive),-35.7% (inactive),107%,-50.1% (inactive),129%,-0.569 (inactive),-4.8e-05 (inactive),0.00634 (inactive),-13.6% (inactive),1.79% (inactive)
CC1CCCC(C)N1C(=O)COC(=O)c1ccc[nH]c1=O (centres undefined),476,0% (inactive),3.4% (inactive),98.4%,25.2% (inactive),113%,-0.326 (inactive),-7.3e-06 (inactive),0.00649 (inactive),16.7% (inactive),31.4% (inactive)
CCOc1ccc(Cn2nnc(C(=O)NCc3ccc(OC)cc3)c2N)cc1,509,-1.3% (inactive),15.4% (inactive),72.5%,-22.4% (inactive),100%,-0.536 (inactive),-2.2e-06 (inactive),0.00681 (inactive),17.5% (inactive),30.1% (inactive)
CCCCSc1cc(C)nc2ncnn12,416,-4% (inactive),-3.2% (inactive),117%,12.1% (inactive),119%,-0.492 (inactive),3.1e-05 (inactive),0.00349 (inactive),-10.9% (inactive),9.98% (inactive)
Cc1ccc(C)c(N2CCN(C(=O)c3cc4ccccn4n3)CC2)c1,584,-2.9% (inactive),-16.9% (inactive),103%,-31.8% (inactive),118%,-0.615 (inactive),-2.1e-05 (inactive),0.00707 (inactive),-3.21% (inactive),21.6% (inactive)
CCSc1oc(-c2cccs2)nc1S(=O)(=O)c1ccccc1,690,-6.7% (inactive),-10.8% (inactive),101%,-16.9% (inactive),104%,-0.56 (inactive),-3.1e-05 (inactive),0.00698 (inactive),14.5% (inactive),34% (inactive)
c1ccc2c(c1)CNC1(CCCCC1)C2,362,-3.4% (inactive),13% (inactive),114%,-2.1% (inactive),103%,-0.552 (inactive),2.5e-05 (inactive),0.00453 (inactive),13.3% (inactive),14.2% (inactive)
CCCCN(C)C(=O)CS(=O)(=O)Cc1nc(-c2cccc(OC)c2)oc1C,737,1.1% (inactive),13.9% (inactive),98.3%,-26.7% (inactive),115%,-0.518 (inactive),-3.7e-05 (inactive),0.00718 (inactive),16.1% (inactive),16.3% (inactive)
CCCN1CCN(CCCNC(=O)Cn2ncc3c4ccccc4n(C)c3c2=O)CC1,509,-3% (inactive),-2.1% (inactive),101%,-61.4% (inactive),110%,-0.615 (inactive),2.2e-07 (inactive),0.00665 (inactive),-2.18% (inactive),34.8% (inactive)
CC(C)(CSc1nncn1N)NS(=O)(=O)c1ccc(Cl)cc1,690,-4.4% (inactive),11.7% (inactive),58.2%,-17.3% (inactive),108%,-0.447 (inactive),-4.4e-05 (inactive),0.00436 (inactive),-0.22% (inactive),4% (inactive)
Cc1ccc(S(=O)(=O)Nc2cc(C(=O)O)ccc2N2CCCCC2)cc1,518,-20.1% (inactive),15.4% (inactive),98.1%,-107% (inactive),114%,-0.42 (inactive),-2.5e-05 (inactive),0.00575 (inactive),11.2% (inactive),29.2% (inactive)
